These results are taken from PubChem BioAssay (Tox21).

In assay [1] the target is Thyrotropin receptor (Homo sapiens) (UniProt P16473). Kind of assay: qHTS assay to identify small molecule agonists of the thyroid stimulating hormone receptor (TSHR) signaling pathway (AID 1224843; calls by dose curve; further: nearly all actives have a fitted effect of over 45% in size). In outline:
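HEK293 cells stably bearing the thyrotropin receptor were plated at 800 cells/well and challenged with compound (30 min, RT). Accumulated cAMP was quantified via cAMP-d2 competing for cryptate-tagged antibody.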

Assay [2] is described as follows: qHTS assay to identify small molecule agonists of the hypoxia (HIF-1) signaling pathway - cell viability counter screen (AID 1224844; calls by dose curve; further: nearly all actives have a fitted effect of over 50% in size). A digest of the protocol: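 Multiplexed with the HRE beta-lactamase assay, this viability read used CellTiter-Glo luminescence (30 min, RT) on HRE-bla ME-180 cells treated 17 hrs with compounds in 0.5% dialyzed FBS medium.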
The nature of assay [3]: qHTS assay to identify small molecule agonists of the hypoxia (HIF-1) signaling pathway (AID 1224846; active means well fitted activation curve with a large enough effect in the signal ratio in the repeat runs, not every such curve was filed as active; the % refers to the signal ratio). In outline:
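Hypoxia-pathway activation was scored as increased beta-lactamase from an HRE-controlled reporter in ME-180 cells; plated at 2,000 cells per well with 0.5% dialyzed FBS, they were exposed 17 hrs to compounds and then given CCF4-AM.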

Assay [4] is described as follows: qHTS assay to identify small molecule agonists of H2AX - cell viability counter screen (AID 1224847; calls by dose curve; further: top concentration of the series differs between compounds; nearly all actives have a fitted effect of over 30% in size). In outline:
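Viability of CHO-K1 (wild type) cells after 3 hr compound exposure was measured by CellTiter-Glo luminescence.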

Assay [5] in a line: qHTS RealTime-Glo MT Cell Viability Assay in HepG2 cells - 24 hour (AID 1224867). Further: nearly all actives have a fitted effect of over 50% in size. In outline:
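Viability was tracked continuously by NanoLuc luminescence from prosubstrate reduced by living HepG2 cells, at successive time points over 40 h of compound exposure. Cells with reagent were preincubated 5 h at 37 °C before compound addition.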

Assay [6] can be described thus: qHTS RealTime-Glo MT Cell Viability Assay in HEK293 cells - 32 hour (AID 1224868). Further: top concentration of the series differs between compounds; nearly all actives have a fitted effect of over 50% in size. A digest of the protocol:
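Viability tracked continuously by luminescence as live cells reduce a prosubstrate for NanoLuc; HEK293 cells preincubated 5 h, compound-treated at 37 C, and read at 0, 8, 16, 24, 32 and 40 h.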

Assay [7] is described as follows: A CellTox Green Cytotoxicity Assay to monitor cytotoxicity in HEK293 cells - 0 hour (AID 1224869). Further: nearly all actives have a fitted effect of over 50% in size. A digest of the protocol:
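Seeding of HEK293 cells together with cytotoxicity dye preceded a 5 h incubation at 37 C/5% CO2. Test compounds in DMSO were then added and fluorescence monitored across 40 h.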

A short description of assay [8]: qHTS assay to identify small molecule agonists of H2AX (AID 1224845; active means well fitted activation curve with a large enough effect in the signal ratio in the repeat runs, not every such curve was filed as active; the % refers to the signal ratio). A digest of the protocol: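 Phospho-H2AX Ser139 measured by HTRF (ex 320 nm; em 665 and 620 nm) after 24 hr antibody incubation. Compounds, 15 concentrations, 0.76% DMSO, were applied to CHO-K1 cells for 3hr at 37C before lysis.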
A short description of assay [9]: qHTS assay to identify small molecule antagonists of the estrogen related receptor (ERR) signaling pathway from Tox21 library (AID 1224848). Further: nearly all actives have a fitted effect of over 50% in size. Further: potency means the concentration at half of the fitted maximal effect. A digest of the protocol:
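Reading was by luminescence 30 min after ONE-Glo addition. Before that, ERR cells at 2,000 per well had rested 6 h at 37 C/5% CO2 and then received pin-tooled compounds in DMSO for 18 h at 37 C.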

The nature of assay [10]: qHTS assay to identify small molecule agonists of the estrogen related receptor (ERR) signaling pathway from Tox21 library (AID 1224849; calls by dose curve; further: nearly all actives have a fitted effect of over 15% in size). The conditions noted are these: ERR reporter cell line, ONE-Glo luciferase, 18 h; at 92.4 µM (top of the series) unless noted. A digest of the protocol: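 Six hours post-seeding at 37 C/5% CO2, ERR cells receive DMSO-solubilised compounds; after 18 h at 37 C, ONE-Glo reagent is applied and luminescence recorded.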

A number with no mark means an inactive call. Results filed as inconclusive are left out. The source made the active and inactive calls. Unless noted, the call rests on the fitted dose curve; in most records, active means well fitted curve in the direction sought with a large enough effect in the repeat runs; inconclusive means weak or mixed curves; inactive means no such curve, though single readings can be large; an effect the other way counts as inactive or inconclusive.
On the % scale 0 is the no-effect control and ±100 the full control effect.

Sequence of Thyrotropin receptor (Homo sapiens) (P16473 whole entry, looked up): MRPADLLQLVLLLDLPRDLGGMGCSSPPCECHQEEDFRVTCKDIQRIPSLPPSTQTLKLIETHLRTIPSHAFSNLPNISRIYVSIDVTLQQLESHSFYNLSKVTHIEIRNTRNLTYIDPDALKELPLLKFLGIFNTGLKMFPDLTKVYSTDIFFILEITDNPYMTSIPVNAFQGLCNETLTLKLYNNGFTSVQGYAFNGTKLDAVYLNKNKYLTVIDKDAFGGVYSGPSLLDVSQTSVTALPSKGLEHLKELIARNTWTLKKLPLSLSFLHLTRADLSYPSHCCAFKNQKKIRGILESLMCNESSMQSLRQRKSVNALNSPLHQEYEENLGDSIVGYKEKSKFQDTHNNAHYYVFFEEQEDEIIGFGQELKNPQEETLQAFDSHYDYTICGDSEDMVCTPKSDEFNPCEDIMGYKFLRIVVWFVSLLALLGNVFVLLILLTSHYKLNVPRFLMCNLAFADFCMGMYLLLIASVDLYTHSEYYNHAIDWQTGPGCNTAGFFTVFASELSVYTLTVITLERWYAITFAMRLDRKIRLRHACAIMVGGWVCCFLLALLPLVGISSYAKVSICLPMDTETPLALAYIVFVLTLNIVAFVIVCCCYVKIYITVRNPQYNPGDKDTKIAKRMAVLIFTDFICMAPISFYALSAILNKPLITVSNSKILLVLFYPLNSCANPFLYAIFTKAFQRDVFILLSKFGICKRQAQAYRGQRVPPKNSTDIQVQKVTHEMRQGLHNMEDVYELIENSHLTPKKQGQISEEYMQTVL

Consider `Nc1cc(N)cc(C(=O)O)c1`, for which the result in assay [1], in assay [3] and in assay [5] was inactive. In addition, the Potency result in assay [2], in [4], in [6] and in assay [7] was “inactive” in each case.

Regarding `NC(CS)C(=O)O` (centres undefined), the outcome in assay [1], in [3] and in [5] was inactive. For the same compound, the Potency result in assay [2], in [6] and in assay [7] was “inactive” each time.

As for `CC(C=O)Cc1ccc(C(C)C)cc1` (centres undefined), the result in assay [1], in assay [3] and in assay [5] was inactive. The Potency entry in [2], in [6] and in assay [7] was “inactive” throughout.

Consider `CCCCCCCCCCCCCCCCCCOCC(O)CO` (centres undefined), for which the call in assay [1], in assay [8], in [3] and in [5] was inactive. The Potency result in [4], in assay [6] and in assay [7] was “inactive” in each case.

Regarding `CC(C)c1ccc2oc3nc(N)c(C(=O)O)cc3c(=O)c2c1`, the compound was classed as inactive in assay [1], in assay [3] and in assay [5]. Also, the Potency entry in assay [4], in assay [9], in assay [6] and in [7] was “inactive” in each case. For the same compound, in assay [10], the activity change, positive = activation is 105% [at 42.5 µM] (active).

As to `O=C(O)/C=C/c1ccc(/C=C/C(=O)O)cc1`, the Potency result in [2], in assay [4], in assay [6] and in [7] was “inactive” in each case. In addition, the outcome in assay [8], in assay [3] and in assay [5] was inactive.

For `CCCCCCCCCCCl`, the Potency entry in assay [2], in assay [4], in [9], in [6] and in [7] was “inactive” throughout. For the same compound, the compound was called inactive in [8], in assay [3] and in [5]. Moreover, in assay [10], the activity change, positive = activation was 0.564%.

In the case of `NCCN1CCNC1=O`, the outcome in assay [1], in [3] and in assay [5] was inactive. Besides, the Potency result in assay [4], in assay [6] and in assay [7] was “inactive” throughout.

As to `[O-][N+](=Nc1ccccc1)c1ccccc1`, the Potency result in assay [2], in assay [4], in [6] and in [7] was “inactive” throughout. For the same compound, the compound was called inactive in [8], in assay [3] and in [5].

Take `COc1cccc(Br)c1`: the outcome in assay [1], in assay [3] and in [5] was inactive. In addition, the Potency result in assay [4] and in assay [6] was “inactive” each time. Also, in [10], the activity change, positive = activation was 0.21%.

In the case of `CCCCCOC(=O)Nc1nc(=O)n([C@@H]2O[C@H](C)[C@@H](O)[C@H]2O)cc1F`, the outcome in assay [1], in [8], in assay [3] and in [5] was inactive. For the same compound, the Potency entry in assay [4] and in assay [7] was “inactive” in each case.

As to `Oc1cc(O)c2c(c1)O[C@H](c1ccc(O)c(O)c1)[C@H](O)C2`, the result in assay [1] and in [5] was inactive. For the same compound, the Potency result in assay [4], in assay [6] and in assay [7] was “inactive” each time.

Regarding `CC(C)N1C(=O)c2ccccc2C1=O`, the compound was classed as inactive in assay [1], in [8], in assay [3] and in [5]. In addition, the Potency entry in assay [6] and in [7] was “inactive” in each case.

In the case of `CN(C)CCOC(c1ccc(Cl)cc1)c1ccccn1` (centres undefined), the compound was classed as inactive in assay [1], in assay [8] and in assay [5]. In addition, the Potency entry in assay [4] and in assay [6] was “inactive” each time.

Consider `C1=C\CC/C=C\CC/C=C\CC/1`, for which the Potency result in assay [2], in [4], in assay [9] and in assay [6] was “inactive” in each case. The result in [8], in assay [3] and in [5] was inactive. For the same compound, in assay [10], the activity change, positive = activation was 2.93%.

Regarding `O=C(O)CCNC(=O)c1ccc(N=Nc2ccc(O)c(C(=O)O)c2)cc1`, the result in assay [1], in [3] and in assay [5] was inactive. In addition, the Potency result in assay [4], in assay [6] and in assay [7] was “inactive” each time.

Regarding `CCCC(C)CO` (centres undefined), the result in [1], in [3] and in assay [5] was inactive. The Potency entry in assay [4], in assay [6] and in assay [7] was “inactive” throughout.

Turning to `CCCC(C)C(=O)O` (centres undefined), the call in assay [1], in assay [3] and in [5] was inactive. Further, the Potency result in assay [4], in assay [6] and in assay [7] was “inactive” throughout. Also, the Potency in assay [9] is 52.3 µM (active). Besides, in [10], the activity change, positive = activation was -46.3%.

As to `C=CC(=O)N1CCOCC1`, the compound was classed as inactive in assay [1], in [3] and in assay [5]. For the same compound, the Potency result in assay [9], in [6] and in assay [7] was “inactive” throughout. In [10], the activity change, positive = activation is 4.07%.

As for `O=[N+]([O-])c1ccc(Oc2ccc([N+](=O)[O-])cc2)cc1`, the Potency result in assay [2], in assay [4] and in [7] was “inactive” throughout. The compound was called inactive in assay [8], in [3] and in assay [5]. In addition, the activity change, positive = activation in [10] was -4.74%.

For `C1COCCO1`, the Potency entry in assay [2], in [4], in assay [9] and in assay [6] was “inactive” throughout. Moreover, the outcome in [8], in [3] and in [5] was inactive. The activity change, positive = activation in assay [10] is 5.15%.

Consider `CC(C)CCOC(=O)CC(C)C`, for which the Potency entry in assay [2], in assay [4] and in [6] was “inactive” throughout. The result in assay [8], in assay [3] and in assay [5] was inactive.

Regarding `Nc1cc(C(Cl)=C(Cl)Cl)c(S(N)(=O)=O)cc1S(N)(=O)=O`, the call in assay [1], in assay [8] and in [5] was inactive. In addition, the Potency entry in [4], in assay [6] and in [7] was “inactive” throughout.

For `COCc1ccc(COC)cc1`, the Potency result in assay [2], in assay [4], in [6] and in assay [7] was “inactive” throughout. Besides, the call in assay [8], in [3] and in assay [5] was inactive.

Take `CC(CCO)CCCC(C)(C)O` (centres undefined): the Potency result in [2], in [4] and in [6] was “inactive” each time. The compound was called inactive in [8], in [3] and in assay [5].

Take `CCCCCCOC(=O)c1ccccc1O`: the Potency entry in assay [2], in [4], in assay [6] and in [7] was “inactive” each time. Also, the call in [8], in assay [3] and in assay [5] was inactive. The activity change, positive = activation in [10] is 8.56%.
